Measured values taken from PubChem BioAssay AID1159580 (chemical genetic matrix, 2015).
The campaign covered roughly 5,500 compounds. About 2,000 (36%) were called active. Inconclusive results (about 18%) are left out. Cut-off read from the data, not from the text of the source: active = normalized growth mostly below about 0.91 (no sharp cut-off); inconclusive = no clear call, values can overlap the other calls; inactive = mostly above about 0.92. The list shows a part of the results.

Test: chemical genetic growth profiling, strain panel (AID 1159580);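 note: tested at 20 µM; growth read once vehicle control cultures reached saturation at 30 °C; 1 = growth at the plate median or of vehicle wells; lower values mean less growth of the strain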
Settings: growth OD

Measured: normalized growth

O=C1c2ccccc2C(=O)c2c1ccc(O)c2O
inactive: S. cerevisiae deletion strains, locus YKL009W, strain mrt4, stronger effect = lower value 0.907 | S. cerevisiae deletion strains, locus YOL012C, strain htz1 0.219
active: S. cerevisiae deletion strains, locus YJL187C, strain SWE1, stronger effect = lower value 0.524 | S. cerevisiae deletion strains, locus YJR066W, strain TOR1, stronger effect = lower value 0.565 | S. cerevisiae deletion strains, locus YKL068W, stronger effect = lower value 0.854 | S. cerevisiae deletion strains, locus YKL085W, strain MDH1 (second series), stronger effect = lower value 0.868 | S. cerevisiae deletion strains, locus YKL085W, strain MDH1, stronger effect = lower value 0.868 | S. cerevisiae deletion strains, locus YKL160W, strain elf1, stronger effect = lower value 0.568 | S. cerevisiae deletion strains, locus YKL190W, strain CNB1, stronger effect = lower value 0.286 | S. cerevisiae deletion strains, locus YKR001C, strain vps1, stronger effect = lower value 0.26 | S. cerevisiae deletion strains, locus YKR026C, strain gcn3, stronger effect = lower value 0.744 | S. cerevisiae deletion strains, locus YKR091W, strain srl3, stronger effect = lower value 0.714 | S. cerevisiae deletion strains, locus YLL001W, strain dnm1, stronger effect = lower value 0.492 | S. cerevisiae deletion strains, locus YLL026W, stronger effect = lower value 0.576 | S. cerevisiae deletion strains, locus YLL041C, strain sdh2, stronger effect = lower value 0.733 | S. cerevisiae deletion strains, locus YLR027C, strain aat2, stronger effect = lower value 0.578 | S. cerevisiae deletion strains, locus YLR039C, strain RIC1, stronger effect = lower value 0.149 | S. cerevisiae deletion strains, locus YLR058C, strain SHM2, stronger effect = lower value 0.203 | S. cerevisiae deletion strains, locus YLR102C, strain apc9, stronger effect = lower value 0.516 | S. cerevisiae deletion strains, locus YLR113W, strain HOG1, stronger effect = lower value 0.56 | S. cerevisiae deletion strains, locus YLR221C, strain rsa3, stronger effect = lower value 0.538 | S. cerevisiae deletion strains, locus YLR258W, strain gsy2, stronger effect = lower value 0.58 | S. cerevisiae deletion strains, locus YLR262C, strain YPT6 (second series), stronger effect = lower value 0.201 | S. cerevisiae deletion strains, locus YLR268W, strain sec22, stronger effect = lower value 0.194 | S. cerevisiae deletion strains, locus YLR320W, strain mms22, stronger effect = lower value 0.374 | S. cerevisiae deletion strains, locus YLR342W, strain FKS1, stronger effect = lower value 0.453 | S. cerevisiae deletion strains, locus YLR357W, strain rsc2, stronger effect = lower value 0.579 | S. cerevisiae deletion strains, locus YLR370C, strain arc18, stronger effect = lower value 0.539 | S. cerevisiae deletion strains, locus YLR371W, strain rom2, stronger effect = lower value 0.316 | S. cerevisiae deletion strains, locus YLR384C, strain iki3, stronger effect = lower value 0.574 | S. cerevisiae deletion strains, locus YLR418C, strain cdc73, stronger effect = lower value 0.225 | S. cerevisiae deletion strains, locus YML016C, strain PPZ1, stronger effect = lower value 0.195 | S. cerevisiae deletion strains, locus YML032C, strain rad52, stronger effect = lower value 0.487 | S. cerevisiae deletion strains, locus YML120C, strain ndi1, stronger effect = lower value 0.602 | S. cerevisiae deletion strains, locus YML124C, strain tub3, stronger effect = lower value 0.547 | S. cerevisiae deletion strains, locus YMR058W, strain fet3, stronger effect = lower value 0.444 | S. cerevisiae deletion strains, locus YMR078C, strain ctf18, stronger effect = lower value 0.455 | S. cerevisiae deletion strains, locus YMR125W, strain sto1, stronger effect = lower value 0.773 | S. cerevisiae deletion strains, locus YMR129W, stronger effect = lower value 0.69 | S. cerevisiae deletion strains, locus YMR205C, strain PFK2, stronger effect = lower value 0.423 | S. cerevisiae deletion strains, locus YMR223W, strain ubp8, stronger effect = lower value 0.408 | S. cerevisiae deletion strains, locus YMR231W, strain pep5, stronger effect = lower value 0.641 | S. cerevisiae deletion strains, locus YMR263W, strain SAP30, stronger effect = lower value 0.295 | S. cerevisiae deletion strains, locus YMR307W, strain GAS1, stronger effect = lower value 0.167 | S. cerevisiae deletion strains, locus YNL067W, strain RPL9B, stronger effect = lower value 0.324 | S. cerevisiae deletion strains, locus YNL071W, strain lat1, stronger effect = lower value 0.386 | S. cerevisiae deletion strains, locus YNL128W, strain TEP1, stronger effect = lower value 0.216 | S. cerevisiae deletion strains, locus YNL153C, strain GIM3, stronger effect = lower value 0.28 | S. cerevisiae deletion strains, locus YNL183C, strain NPR1, stronger effect = lower value 0.596 | S. cerevisiae deletion strains, locus YNL209W, strain ssb2, stronger effect = lower value 0.265 | S. cerevisiae deletion strains, locus YNL233W, strain BNI4, stronger effect = lower value 0.246 | S. cerevisiae deletion strains, locus YNL248C, strain rpa49, stronger effect = lower value 0.458 | S. cerevisiae deletion strains, locus YNL250W, strain rad50, stronger effect = lower value 0.895 | S. cerevisiae deletion strains, locus YNL271C, strain bni1, stronger effect = lower value 0.828 | S. cerevisiae deletion strains, locus YNL298W, strain CLA4, stronger effect = lower value 0.775 | S. cerevisiae deletion strains, locus YNL307C, strain MCK1, stronger effect = lower value 0.188 | S. cerevisiae deletion strains, locus YNL322C, strain KRE1 (second series), stronger effect = lower value 0.726 | S. cerevisiae deletion strains, locus YNR049C, strain mso1, stronger effect = lower value 0.659 | S. cerevisiae deletion strains, locus YNR052C, strain pop2, stronger effect = lower value 0.218 | S. cerevisiae deletion strains, locus YOL147C, strain pex11, stronger effect = lower value 0.362 | S. cerevisiae deletion strains, locus YOR001W, strain rrp6, stronger effect = lower value 0.608 | S. cerevisiae deletion strains, locus YOR061W, strain CKA2, stronger effect = lower value 0.237 | S. cerevisiae deletion strains, locus YOR069W, strain VPS5, stronger effect = lower value 0.314 | S. cerevisiae deletion strains, locus YOR070C, strain gyp1, stronger effect = lower value 0.496 | S. cerevisiae deletion strains, locus YOR080W, strain dia2, stronger effect = lower value 0.638 | S. cerevisiae deletion strains, locus YOR083W, strain WHI5, stronger effect = lower value 0.475 | S. cerevisiae deletion strains, locus YOR106W, strain vam3, stronger effect = lower value 0.302 | S. cerevisiae deletion strains, locus YOR136W, strain idh2, stronger effect = lower value 0.433 | S. cerevisiae deletion strains, locus YOR144C, strain elg1, stronger effect = lower value 0.561 | S. cerevisiae deletion strains, locus YOR184W, strain ser1, stronger effect = lower value 0.209 | S. cerevisiae deletion strains, locus YOR231W, strain MKK1, stronger effect = lower value 0.707 | S. cerevisiae deletion strains, locus YOR265W, strain rbl2, stronger effect = lower value 0.503 | S. cerevisiae deletion strains, locus YOR270C, strain vph1, stronger effect = lower value 0.278 | S. cerevisiae deletion strains, locus YOR290C, strain snf2, stronger effect = lower value 0.41 | S. cerevisiae deletion strains, locus YOR316C, strain cot1, stronger effect = lower value 0.474 | S. cerevisiae deletion strains, locus YPL051W, strain arl3, stronger effect = lower value 0.295 | S. cerevisiae deletion strains, locus YPL078C, strain atp4, stronger effect = lower value 0.471 | S. cerevisiae deletion strains, locus YPL106C, strain sse1, stronger effect = lower value 0.502 | S. cerevisiae deletion strains, locus YPL240C, strain hsp82, stronger effect = lower value 0.613 | S. cerevisiae deletion strains, locus YPL256C, strain CLN2, stronger effect = lower value 0.749 | S. cerevisiae deletion strains, locus YPR119W, strain clb2, stronger effect = lower value 0.558 | S. cerevisiae deletion strains, locus YPR141C, strain kar3, stronger effect = lower value 0.854 | S. cerevisiae deletion strains, locus YPR163C, strain tif3, stronger effect = lower value 0.214 | S. cerevisiae deletion strains, locus YPR167C, strain met16, stronger effect = lower value 0.377 | S. cerevisiae deletion strains, strain wtn01, stronger effect = lower value 0.295 | S. cerevisiae strains, strain wild type, stronger effect = lower value 0.166
